Rows were chosen to be rich in hits. Some 4.2% of all compounds tested hit in one or more screens of this group.
RecA intein inh: Mtb RecA intein splicing inhibitors, primary screen, biochemical, fluorescence, HTS; Protein RecA (Mycobacterium tuberculosis (strain ATCC 25618 / H37Rv)), P9WHJ3; cell-free RecA intein splicing; inhibition, % (concentration not given with the values); 0.75% of 290,000 active; AID 2221, 2009; in the data active = inhibition above about 30%
Target sequence (P9WHJ3 whole entry, looked up): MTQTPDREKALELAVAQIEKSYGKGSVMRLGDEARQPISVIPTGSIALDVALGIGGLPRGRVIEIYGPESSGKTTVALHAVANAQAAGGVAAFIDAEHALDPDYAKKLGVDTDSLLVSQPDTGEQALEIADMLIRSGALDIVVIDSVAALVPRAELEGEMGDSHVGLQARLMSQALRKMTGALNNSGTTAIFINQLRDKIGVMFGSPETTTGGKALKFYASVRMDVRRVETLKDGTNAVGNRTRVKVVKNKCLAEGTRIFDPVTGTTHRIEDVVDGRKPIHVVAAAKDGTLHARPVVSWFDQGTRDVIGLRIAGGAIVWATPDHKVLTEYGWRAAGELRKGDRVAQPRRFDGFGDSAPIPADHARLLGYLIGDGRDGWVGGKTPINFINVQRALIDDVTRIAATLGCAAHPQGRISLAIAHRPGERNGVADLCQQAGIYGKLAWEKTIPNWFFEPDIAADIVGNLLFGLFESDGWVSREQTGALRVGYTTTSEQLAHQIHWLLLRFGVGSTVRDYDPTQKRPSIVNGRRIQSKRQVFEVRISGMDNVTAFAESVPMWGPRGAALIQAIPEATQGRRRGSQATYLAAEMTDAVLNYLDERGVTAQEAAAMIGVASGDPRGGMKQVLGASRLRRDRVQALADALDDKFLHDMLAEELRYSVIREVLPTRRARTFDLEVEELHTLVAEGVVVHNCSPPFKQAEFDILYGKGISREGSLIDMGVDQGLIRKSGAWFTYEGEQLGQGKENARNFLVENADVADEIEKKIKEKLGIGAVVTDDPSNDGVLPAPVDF
GDH-TPI counter-1: GDH-TPI coupling enzyme inhibitors, primary screen, artefact control for M. tuberculosis FBA inhibitor project, biochemical, absorbance, full deck | GDH-TPI coupled enzyme counterscreen, NADH absorbance | 1.2% of 360,000 active | inhibition, % at 4.8 µM; in the data active = inhibition above about 30%
CCHF vOTU inh: CCHFV vOTU protease inhibitors, primary screen, biochemical, Pep-AMC substrate, fluorescence. Crimean-Congo hemorrhagic fever virus L polyprotein viral ovarian tumor (vOTU) protease …. inhibition, % at 11.5 µM. 0.55% of 370,000 active; in the data active = inhibition above about 30%
Mtb FBA inh: Mtb FBA enzyme inhibitors, primary screen, biochemical, fluorescence, strain H37Rv. 2.3% of 360,000 active. AID 588726, 2011. Fructose-bisphosphate aldolase (Mycobacterium tuberculosis (strain ATCC 25618 / H37Rv)), …. inhibition, % at 1 µM. purified M. tuberculosis FBA, fluorescence read-out
Mtb FBA inh conf: M. tuberculosis aldolase blockers, biochemical, fluorescence, strain H37Rv, confirmation; inhibition, % at 1 µM; purified M. tuberculosis FBA, fluorescence read-out; 78% of 5,600 active; shares compounds with Mtb FBA inh
GDH-TPI counter-2: GDH-TPI coupling enzyme inhibitors, artefact control for M. tuberculosis FBA inhibitor project, biochemical, fluorescence, high throughput; AID 652141, 2013; GDH-TPI coupled enzyme counterscreen; inhibition, % at 1 µM; 81% of 5,600 active; shares compounds with Mtb FBA inh; in the data active = inhibition above about 10%
GDH-TPI DR: GDH-TPI coupling enzyme inhibitors, dose response, artefact control for M. tuberculosis FBA inhibitor project, biochemical, fluorescence, IC50 | shares compounds with Mtb FBA inh | GDH-TPI coupled enzyme assay, artifact counterscreen | IC50, µM | 79% of 170 active | AID 652145, 2013; call rule not given here
Numbers stand for hits. Rule as the data show it, unless noted: active = inhibition above about 27%; inactive = the rest.

For CC(C)(C)OC(=O)NCCCC[C@H](NC(=O)c1[nH]cnc1C(=O)Nc1ccccc1)C(=O)OC(C)(C)C the results were RecA intein inh inactive, GDH-TPI counter-1 inactive, CCHF vOTU inh inactive and Mtb FBA inh inactive.
Screening CSc1nnc(-c2sc(-c3ccccc3)nc2C)n1C returned RecA intein inh inactive, GDH-TPI counter-1 inactive, CCHF vOTU inh inactive, Mtb FBA inh 54, Mtb FBA inh conf inactive and GDH-TPI counter-2 inactive.
For O=S(=O)(Nc1cccc(-c2cn3cccnc3n2)c1)c1ccc(F)cc1 the results were RecA intein inh inactive, GDH-TPI counter-1 inactive, CCHF vOTU inh inactive, Mtb FBA inh 38, Mtb FBA inh conf 83 and GDH-TPI counter-2 81.
Screening CNC(=O)c1cccn(Cc2cc(C(F)(F)F)cc(C(F)(F)F)c2)c1=O returned RecA intein inh inactive, GDH-TPI counter-1 inactive, CCHF vOTU inh inactive and Mtb FBA inh inactive.
Screening Cc1cc(=O)n2c(nc3ccccc32)s1 returned GDH-TPI counter-1 inactive, CCHF vOTU inh inactive and Mtb FBA inh inactive.
Screening Cn1c(N)c(C(=O)COC(=O)c2ccc(-c3ccccc3)cc2)c(=O)n(C)c1=O returned GDH-TPI counter-1 inactive, CCHF vOTU inh inactive and Mtb FBA inh inactive.
For COc1cc(CC(=O)NC(c2ccccc2)c2ccccc2)cc(OC)c1OC the results were RecA intein inh inactive, GDH-TPI counter-1 inactive, CCHF vOTU inh inactive and Mtb FBA inh inactive.
N#Cc1c(N(CCO)CCO)nc(N)c2c(N)nc3c(c12)CC(=O)N3CC1CCCO1 (stereo not given) was read as RecA intein inh inactive, GDH-TPI counter-1 inactive, CCHF vOTU inh inactive, Mtb FBA inh 37, Mtb FBA inh conf 171 and GDH-TPI counter-2 152.
Screening Cc1ccc(Cn2c(=N)c(C(=O)NCCN3CCOCC3)cc3c(=O)n4ccccc4nc32)cc1 returned RecA intein inh inactive, GDH-TPI counter-1 inactive, CCHF vOTU inh inactive and Mtb FBA inh inactive.
`CC(C)(C)c1ccc(C(=O)NCC(=O)NCC(C)(C)N2CCOCC2)cc1` gave GDH-TPI counter-1 inactive, CCHF vOTU inh inactive and Mtb FBA inh inactive.
O=C1c2ccccc2NC(c2ccc(F)cc2)N1Cc1ccco1 (stereo not given) was read as RecA intein inh inactive, GDH-TPI counter-1 inactive, CCHF vOTU inh inactive, Mtb FBA inh 49, Mtb FBA inh conf 85 and GDH-TPI counter-2 61.
COc1ccccc1-c1cncc(NC(C)=O)n1 was read as GDH-TPI counter-1 inactive, CCHF vOTU inh inactive and Mtb FBA inh inactive.
COc1c(F)cc2[nH]c3c(c2c1F)CCNC3=O was read as RecA intein inh inactive, GDH-TPI counter-1 inactive, CCHF vOTU inh inactive, Mtb FBA inh 38, Mtb FBA inh conf active and GDH-TPI counter-2 176.
`CCN(CC(=O)Nc1c(F)cccc1F)C(=O)COc1ccc2c(C)cc(=O)oc2c1` gave GDH-TPI counter-1 inactive, CCHF vOTU inh inactive, Mtb FBA inh 30, Mtb FBA inh conf 123 and GDH-TPI counter-2 109.
Screening COC(=O)[C@]1(C)CN(C(=O)OC(C)(C)C)C2=C1C(=O)C[C@@](C)(C(=O)OC(C)(C)C)C2 returned CCHF vOTU inh inactive.
For O=C(Nc1c(C(=O)O)[nH]c2ccccc12)NC1CCCCC1 the results were RecA intein inh inactive, GDH-TPI counter-1 inactive, CCHF vOTU inh inactive, Mtb FBA inh 35, Mtb FBA inh conf active and GDH-TPI counter-2 174.
`CN(C)CCN(Cc1cc2cc3c(cc2[nH]c1=O)OCO3)C(=S)NCc1ccco1` gave RecA intein inh inactive, GDH-TPI counter-1 inactive, CCHF vOTU inh inactive, Mtb FBA inh 32.4, Mtb FBA inh conf 77.1 and GDH-TPI counter-2 52.3.
`O=S(=O)(c1ccc(F)cc1)c1nc(-c2ccc(F)cc2)oc1NCCN1CCOCC1` gave RecA intein inh inactive, GDH-TPI counter-1 inactive, CCHF vOTU inh inactive and Mtb FBA inh inactive.
CCCCOC(=O)COc1cc(C)cc2oc(=O)c3c(c12)CCC3 was read as RecA intein inh inactive, GDH-TPI counter-1 inactive, CCHF vOTU inh inactive and Mtb FBA inh inactive.
Screening Cc1ccc(S(=O)(=O)c2cc3c(=O)n4ccccc4nc3n(C)c2=N)cc1 returned RecA intein inh inactive, GDH-TPI counter-1 inactive, CCHF vOTU inh inactive, Mtb FBA inh 40, Mtb FBA inh conf 52 and GDH-TPI counter-2 42.
For CC(=O)N(CC(=O)Nc1nn(-c2ccccc2)nc1C(N)=O)Cc1ccccc1 the results were RecA intein inh inactive, GDH-TPI counter-1 inactive, CCHF vOTU inh inactive, Mtb FBA inh 43, Mtb FBA inh conf inactive and GDH-TPI counter-2 inactive.
For CCOc1ccc(CCNC(=O)COC(=O)c2ccc[nH]c2=O)cc1OCC the results were GDH-TPI counter-1 inactive, CCHF vOTU inh inactive and Mtb FBA inh inactive.
`CCCC1=C(C(=O)OCC)C(c2ccco2)C(C#N)=C(N)O1` (stereo not given) gave RecA intein inh inactive, GDH-TPI counter-1 inactive, CCHF vOTU inh inactive, Mtb FBA inh 57, Mtb FBA inh conf 99 and GDH-TPI counter-2 68.
`CCOc1ccc2oc(-c3ccccc3)c(C(=O)N3CCN(C)CC3)c2c1` gave RecA intein inh inactive, GDH-TPI counter-1 inactive, CCHF vOTU inh inactive, Mtb FBA inh 70.8, Mtb FBA inh conf 92.2 and GDH-TPI counter-2 57.8.
Cc1ccc(S(=O)(=O)N2[C@@H](c3ccc(C#N)cc3)C(C(=O)O)=C[C@H]2CC2CCCC2)cc1 was read as GDH-TPI counter-1 inactive, CCHF vOTU inh inactive and Mtb FBA inh inactive.
`Cc1ccc2oc(-c3ccc(NC(=O)c4cccnc4)cc3)nc2c1` gave RecA intein inh inactive, GDH-TPI counter-1 inactive, CCHF vOTU inh inactive and Mtb FBA inh inactive.
Screening Cc1ccccc1OCC(=O)NNC(=O)c1ccoc1C returned GDH-TPI counter-1 inactive, CCHF vOTU inh inactive and Mtb FBA inh inactive.
Cc1cccc2[nH]c3c(N4CCC5(CC4)OCCO5)ncnc3c12 was read as RecA intein inh inactive, GDH-TPI counter-1 31, CCHF vOTU inh inactive, Mtb FBA inh 41, Mtb FBA inh conf 68 and GDH-TPI counter-2 52.
For CC(=O)Nc1ccc(C2=NN(c3ccccc3)C(c3ccccc3)C2)cc1 (stereo not given) the results were RecA intein inh inactive, GDH-TPI counter-1 inactive, CCHF vOTU inh inactive, Mtb FBA inh 105, Mtb FBA inh conf 42 and GDH-TPI counter-2 33.

Assay outcomes deposited in PubChem BioAssay by several laboratories.
